Shown are actives, neighbours in structure and some others; about 1.2% of the full set was active somewhere.
VLA-4 inh: inhibition in a human VLA-4 binding assay; VLA-4 expressing cells, ligand binding flow cytometry; P13612; inhibition, % (about 7 µM as worked out from the volumes in the protocol); actives 0.2% (n = 330,000); in the data active = inhibition above about 50%
p-CIP stab down: p/CIP protein destabilization | F442A p/CIP-EGFP cells, EGFP fluorescence, 16 h | decrease of EGFP signal, % at 10 µM | actives 0.01% (n = 290,000) | AID 1984;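 active = EGFP signal decrease of at least 30% at 10 µM or well 3 SD below plate mean, unless failing retest; inactive = the rest, including hits failing retest or dose response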
GASC-1 inh: inhibitors of human GASC-1 (JMJD2C) demethylase; Q9H3R0; GST-JMJD2C(1-420) H3K9me3 demethylation, DELFIA europium; inhibition, % at 2.35 µM; actives 0.069% (n = 330,000); AID 2099;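 active = more than half of a compound's replicate wells show inhibition beyond 50%, single wells judged on their own value; inconclusive = some, but no more than half, of replicates pass 50% inhibition; inactive = no replicate passes 50% inhibition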;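 note: signal counts dimethyl H3K9 product captured on neutravidin plate; 0% = median of DMSO wells and 100% = 0.3 times that DMSO median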
GPR7 antagonist: antagonists of human GPR7 (neuropeptides B/W receptor 1); actives 1.1% (n = 290,000); GPR7-expressing cells, fluorescence antagonist assay; inhibition, % at 4.4 µM; P48145; in the data active = inhibition above about 16%, passing the limit was not always enough;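 note: cells stimulated with the agonist NPW; 0% = agonist with vehicle and 100% = vehicle without agonist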
VLA-4 allo CP: human VLA-4 allosteric modulation in cherry picked compounds; shares compounds with VLA-4 inh; U937 cells, HUTS-21 LIBS mAb binding, flow cytometry; LDV ligand present at threefold Kd; inhibition, % at 6.7 µM; actives 2% (n = 1,300); in the data active = inhibition above about 40%;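 note: 0% = ligand without compound and 100% = no ligand background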
An asterisk follows results filed as active; ? = inconclusive; · = no result given; ! = not confirmed by another sample.

SMILES	VLA-4 inh	p-CIP stab down	GASC-1 inh	GPR7 antagonist	VLA-4 allo CP
CCOC(=O)CSc1nc(C)[nH]c1[N+](=O)[O-]	41.4	-12.8	14.3	4.5	-0.4
C[C@H]1CC[C@H]2C(=O)N3[C@H](c4cccc(N5CCCC5=O)c4)[C@@H](C)CC[C@H]3C(=O)N2[C@@H]1c1cccc(N2CCCC2=O)c1	-34.8	-6.6	0.3	-8.4	·
CCc1ccc([C@H]2C(C(=O)O)=C[C@@H](CC)N2S(=O)(=O)c2ccc(C)cc2)cc1	23.5	·	·	·	-1.4
O=C(O)c1cccc(NC(=S)NC(NC(=O)c2cccc([N+](=O)[O-])c2)C(Cl)(Cl)Cl)c1 (stereo not drawn)	-0.4	-0.6	2.0	-18.5	·
O=C(c1ccc(CN2CCc3ccccc3C2)cc1)N1CCc2ccccc2C1	13.6	-2.9	-5.4	-5.8	·
COc1ccc(NS(=O)(=O)c2c(C)cc(C)cc2C)cn1	-0.2	-15.2	-2.8	-11.3	·
CCN(CC)CCNC(=O)COc1ccc(OC)cc1	57.1*!	-21.5	2.3	-12.5	1.1
OCC1OC(n2cnc3c(NCCc4ccccc4)ncnc32)C(O)C1O (stereo not drawn)	10.5	·	4.4	·	1.1
CCNC(=S)Nc1ccc(Cl)c(C(F)(F)F)c1	29.3	1.8	-2.9	-8.2	·
COc1ccc2[nH]c(=O)c(-c3noc(-c4ccccc4)n3)cc2c1	96.0*	61.4	1.3	-17.7	-0.9
S=C(Nc1ccccc1)Nc1nc2ccccc2n1CCOc1ccc(Br)cc1	21.7	-6.8	-9.3	-9.8	·
CCOC(=O)N1CCN(S(=O)(=O)c2cc(-c3nn4c(C)nnc4c4ccccc34)ccc2C)CC1	-3.3	-11.9	-4.4	12.2	-2.2
COC(CNC(=O)c1cc(-c2ccncc2)nc2ccc(S(=O)(=O)N3CCOCC3)cc12)OC	-6.5	7.2	6.7	-7.5	·
Cc1cc(C)n(-c2nc(C)nc(N)n2)n1	1.1	-1.7	14.7	5.4	-4.2
COc1ccccc1-c1cc(C(F)(F)F)nc(S(=O)(=O)CCCC(=O)N2CCCCC2C)n1 (stereo not drawn)	49.8*	-4.4	-15.1	17.2	14.3
CCCOc1ccc(/C=C/C(=O)NCc2ccccc2)cc1	10.0	-0.6	-1.0	5.7	·
COc1cccc(C=NCCCN=Cc2cccc(OC)c2O)c1O	14.1	1.6	1.9	-28.1	·
Cc1cc(Cl)nc(-n2nc(C)cc2C)n1	17.1	3.1	0.8	-13.1	2.0
C[C@]12CCC(=O)C=C1CC[C@@H]1[C@@H]2[C@@H](O)C[C@@]2(C)[C@H]1CC[C@]2(O)C(=O)CO	28.8	1.7	-4.1	-13.4	-0.9
Cc1cc(N2CCCC2=O)ccc1S(=O)(=O)NC1CCCCC1	8.6	1.7	-5.0	-8.3	·
O=C1C2CC=CCC2C(=O)N1Cc1ccccc1 (stereo not drawn)	33.1	-14.0	-7.7	-8.1	·
Cc1ccc(S(=O)(=O)C(NC(=O)c2ccccc2)=C(Cl)Cl)cc1	53.6*	·	0.4	-11.9	-1.1
CCOc1ncccc1C(=O)Nc1cccc(-c2nnc3n2CCCCC3)c1	68.5*	-12.4	17.8	-14.1	0.3
Cn1cccc1C(=O)NC(=O)COC(=O)c1ccccc1O	55.0*	-22.3	4.7	8.0	3.3
COc1ccc(S(=O)(=O)N2CCCCC2)cc1NC(=O)c1ccc(Cl)nc1	-10.7	·	-7.4	·	·
SMILES	VLA-4 inh	p-CIP stab down	GASC-1 inh	GPR7 antagonist	VLA-4 allo CP
CCOC(=O)c1nc(C)nc(Sc2n[nH]c(-c3cc(C(F)(F)F)cc(C(F)(F)F)c3)n2)c1C	11.5	-8.9	-2.3	-8.2	·
CCOC(=O)C1(S(=O)(=O)c2ccc(Cl)cc2)CCN(Cc2ccc(Cl)cc2)CC1	59.2*	-6.2	-3.2	-14.2	5.1
Cc1c(N(C(=O)c2cc(=O)[nH]c3ccccc23)C(C)C)c(=O)n(-c2ccccc2)n1C	10.5	6.1	-0.4	-6.7	0.0
COc1cccc(CN(C(=O)Cc2c[nH]c3ccccc23)C(C(=O)NC2CCCCC2)c2ccc(C)o2)c1 (stereo not drawn)	48.4	11.2	9.1	4.0	-123.8
Cc1cccc(OCCC(=O)Nc2ccc(N3CCOCC3)cc2N2CCOCC2)c1	50.5*	·	-7.7	·	2.7
Cc1ccc2c(C)c(C(=O)Nc3c(C)n(C)n(-c4ccccc4)c3=O)oc2c1	9.5	-0.7	-1.3	-6.2	-9.5
Cc1cc(C(=O)COC(=O)c2ccc(Br)o2)c(C)n1C	-0.7	12.5	-43.7	-9.6	·
CCOC(=O)Cc1nnc(Nc2cccc(O)c2)c2ccccc12	89.5*	-6.4	-1.9	5.2	-14.7
CCCCC[C@@H]1C=C(C(=O)O)[C@H](c2ccc3c(c2)OCO3)N1S(=O)(=O)c1ccc(C)cc1	-2.5	·	·	·	7.3
CCOC(=O)NC(=O)/C(C#N)=C/c1ccc(N(C)C)cc1	-16.1	-1.7	-0.7	-13.3	2.1
CCCC[C@@H]1C=C(C(=O)O)[C@H](c2ccc(Br)cc2)N1S(=O)(=O)c1ccc(C)cc1	-13.7	·	·	·	-1.4
Cc1cccc(N(C)S(=O)(=O)c2ccc3c(c2)C(C)(C)C(=O)N3C)c1	-16.4	1.4	6.0	5.1	-2.1
Cc1ccc(C(=O)NC(=S)NCc2cccnc2)cc1C	54.9*	-6.1	-4.5	-1.5	-9.5
COc1ccccc1-c1nnc(C2CCN(S(=O)(=O)c3cccc([N+](=O)[O-])c3)CC2)o1	0.8	-8.6	7.0	-0.5	·
COC(=O)Cc1ccc(NC(=O)c2ccc(C)c(C)c2)cc1	60.1*	-2.2	11.6	7.3	10.9
Nc1nc(SCc2ccc(Cl)cc2Cl)nc2nc3c(cc12)CCCC3	-0.1	2.2	7.3	13.7	·
COCc1c(C(=O)N/N=C/c2ccncc2)nnn1-c1nonc1N	1.7	0.3	-5.4	3.0	·
O=C(Nc1ccccc1F)Nc1cccnc1Cl	4.4	·	-6.1	·	·
COc1ccc(/C=N/n2c(C)nc3ccccc3c2=O)cc1	16.7	-9.5	-4.6	-2.8	·
CC(=O)c1ccc(NC(=O)Cn2c3ccccc3c3nc(=O)cc(C)n32)cc1	3.1	-4.0	9.1	-7.6	·
CCC(C)NC(=O)[C@@H]1CCCN1C(=O)C1CCN(S(=O)(=O)c2ccc(C)cc2)CC1 (stereo partly drawn)	53.0*	-5.0	-23.9	-1.8	-2.1
O=C1c2c(O)cc(O)cc2O[C@H](c2ccc(O)cc2)[C@H]1O	50.2*	·	0.4	·	6.4
c1ccc(COc2ccc(-c3sc(Nc4ccccc4)n[n+]3-c3ccccc3)cc2)cc1	6.7	-25.3	-8.8	9.4	·
OC[C@H]1O[C@@H](n2cnc3c(Nc4ccccc4)ncnc32)[C@H](O)[C@@H]1O	3.4	-4.3	?	-12.8	1.8
CC1CCCC(C)N1C(=O)COC(=O)c1ccccc1O (stereo not drawn)	-2.8	·	11.4	·	6.7
O=C(/C=C/c1ccccc1[N+](=O)[O-])NCCCn1ccnc1	61.5*	12.0	11.0	-5.1	-4.9

Screens deposited in PubChem by several laboratories.
